The values that follow come from PubChem BioAssay (EPA / NIEHS).

Activity calls are given as the source filed them. The calls were made as follows: active = hit-call score of the fitted dose curve at least 0.9, where 1 is the maximum; inactive = score below 0.9.

What all share (settings): mRNA level, 48 h; actives raise or lower the signal
Read-out in assay [1]: Insulin Like Growth Factor 1 (IGF1), IGF1 (gene 3479)
Kind of assay: LTEA_HepaRG_IGF1: Life Technologies and Expression Analysis (LTEA) Assay for Insulin Like Growth Factor 1 (IGF1) using HepaRG (AID 2283506). In outline:
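Endpoint: IGF1 mRNA change by qRT-PCR, housekeeping-normalized, fitted bidirectionally relative to 0.5% DMSO vehicle. Human HepaRG cells were treated 48 h in serum-free induction medium, eight half-log concentrations topping at 100 uM.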

Read-out in assay [2]: Intercellular Adhesion Molecule 1 (ICAM1), ICAM1 (gene 3383)
The assay can be described thus: LTEA_HepaRG_ICAM1: Life Technologies and Expression Analysis (LTEA) Assay for Intercellular Adhesion Molecule 1 (ICAM1) using HepaRG (AID 2283507). In outline:
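Readout is qRT-PCR mRNA level, normalized to three housekeeping genes and fitted bidirectionally against 0.5% DMSO vehicle. Human HepaRG cultures received compound for 48 h, top concentration 100 uM with half-log dilutions.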

Read-out in assay [3]: Insulin-like growth factor-binding protein 1 (IGFBP1), IGFBP1 (gene 3484)
Kind of assay: LTEA_HepaRG_IGFBP1: Life Technologies and Expression Analysis (LTEA) Assay for Insulin-like growth factor-binding protein 1 (IGFBP1) using HepaRG (AID 2283508). Put shortly: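 Thawed HepaRG cells are plated for 48 h, switched to serum-free induction medium, then dosed in duplicate for another 48 h (100 uM top, half-log steps). Lysates in RLT go to qRT-PCR, and gain or loss of signal is fitted relative to vehicle.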

Read-out in assay [4]: Interleukin 6 (IL6), IL6 (gene 3569)
The assay can be described thus: LTEA_HepaRG_IL6: Life Technologies and Expression Analysis (LTEA) Assay for Interleukin 6 (IL6) using HepaRG (AID 2283509). In outline: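 Changes in IL6 mRNA, up or down relative to 0.5% DMSO controls, were derived from concentration-response curves in human HepaRG cells treated for 48 h at up to 100 uM, with ACTB, GAPDH and POLR2A as normalizers.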

Read-out in assay [5]: Interleukin 6 Receptor (IL6R), IL6R (gene 3570)
The assay can be described thus: LTEA_HepaRG_IL6R: Life Technologies and Expression Analysis (LTEA) Assay for Interleukin 6 Receptor (IL6R) using HepaRG (AID 2283510).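 As to AC50: differentiated human HepaRG liver cells in serum-free induction medium; TaqMan qRT-PCR signal normalized to ACTB GAPDH and POLR2A housekeeping genes.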 In outline:
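In this HepaRG screen, test chemicals act on cells for 48 h at up to 100 uM (eight half-log points, duplicate wells). IL6R expression is quantified by qRT-PCR after normalization to ACTB, GAPDH and POLR2A, with DMSO as baseline.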

Read-out in assay [6]: Potassium channel subfamily K member 1 (KCNK1), KCNK1 (gene 3775)
The assay can be described thus: LTEA_HepaRG_KCNK1: Life Technologies and Expression Analysis (LTEA) Assay for Potassium channel subfamily K member 1 (KCNK1) using HepaRG (AID 2283511). In outline: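 Human HepaRG cultures receive test chemicals for 48 h in 0.5% DMSO, top concentration 100 uM with half-log dilutions. Induction or suppression of KCNK1 mRNA relative to DMSO is derived by bidirectional fitting of qRT-PCR data.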

Read-out in assay [7]: Keratin 19 (KRT19), KRT19 (gene 3880)
The assay can be described thus: LTEA_HepaRG_KRT19: Life Technologies and Expression Analysis (LTEA) Assay for Keratin 19 (KRT19) using HepaRG (AID 2283512). Put shortly:
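KRT19 transcript levels, measured by Fluidigm qRT-PCR against three housekeeping genes, are fitted for gain or loss of signal relative to DMSO. Human HepaRG cells receive test chemicals (top 100 uM, half-log steps, 0.5% DMSO) for 48 hours.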

Read-out in assay [8]: JUN Transcription Factor, JUN (gene 3725)
The assay can be described thus: LTEA_HepaRG_JUN: Life Technologies and Expression Analysis (LTEA) Assay for JUN Transcription Factor using HepaRG (AID 2283513). Put shortly:
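Gene-expression endpoint: JUN mRNA (qRT-PCR, normalized to three reference genes) in HepaRG cultures treated 48 h with chemicals, duplicate wells, 100 uM maximum with half-log dilutions; bidirectional fitting relative to 0.5% DMSO.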

Read-out in assay [9]: Lipase C (LIPC), LIPC (gene 3990)
Kind of assay: LTEA_HepaRG_LIPC: Life Technologies and Expression Analysis (LTEA) Assay for Lipase C (LIPC) using HepaRG (AID 2283514). In outline: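 In this multiplexed gene-expression screen, human HepaRG cultures received test chemicals for 48 h across eight concentrations with 100 uM highest, in duplicate. Values reflect LIPC mRNA induction or suppression versus DMSO vehicle, from normalized qRT-PCR.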

Read-out in assay [10]: Lipoprotein lipase (LPL), LPL (gene 4023)
Kind of assay: LTEA_HepaRG_LPL: Life Technologies and Expression Analysis (LTEA) Assay for Lipoprotein lipase (LPL) using HepaRG (AID 2283515). In outline:
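Concentration-response testing used half-log steps from 100 uM in 0.5% DMSO on human HepaRG cells, 48 h, duplicate wells. Phenobarbital 1 mM served as induction control; LPL mRNA was normalized to ACTB, GAPDH, POLR2A.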

Read-out in assay [11]: MicroRNA 122 (MIR122), gene 406906
The assay can be described thus: LTEA_HepaRG_MIR122: Life Technologies and Expression Analysis (LTEA) Assay for MicroRNA 122 (MIR122) using HepaRG (AID 2283516). Also: the transcript read is the microRNA miR-122. Put shortly: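 Changes in transcript abundance, up or down relative to 0.5% DMSO vehicle, were scored after 48 h chemical treatment of HepaRG cells (maximum 100 uM). Quantification used TaqMan qRT-PCR normalized to housekeeping genes.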

Read-out in assay [12]: matrix metalloproteinase-10 (MMP10), MMP10 (gene 4319)
The assay can be described thus: LTEA_HepaRG_MMP10: Life Technologies and Expression Analysis (LTEA) Assay for matrix metalloproteinase-10 (MMP10) using HepaRG (AID 2283517). Put shortly:
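In differentiated HepaRG cultures kept in 0.5% DMSO, test chemicals act for 48 h over an eight-point range with a top dose of 100 uM. Expression is then quantified by TaqMan RT-PCR against ACTB, GAPDH and POLR2A.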

Read-out in a further assay: MYC, MYC (gene 4609)
Kind of assay: LTEA_HepaRG_MYC: Life Technologies and Expression Analysis (LTEA) Assay for MYC using HepaRG (AID 2283518). Put shortly:
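HepaRG, ~100,000 cells/well, collagen I; 48 h plating; serum-free induction medium; 48 h dosing, duplicate, 100 uM top, half-log, 0.5% DMSO; total RNA → qRT-PCR MYC; gain/loss fit vs DMSO.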

Read-out in assay [13]: matrix metalloproteinase-3 (MMP3), MMP3 (gene 4314)
The assay can be described thus: LTEA_HepaRG_MMP3: Life Technologies and Expression Analysis (LTEA) Assay for matrix metalloproteinase-3 (MMP3) using HepaRG (AID 2283519). Put shortly:
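Human liver HepaRG cultures received chemicals (top concentration 100 uM, 0.5% DMSO) for 48 h in duplicate. MMP3 mRNA induction or loss was then assessed via TaqMan qRT-PCR with housekeeping-gene normalisation.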

Read-out in assay [14]: Paternally Expressed 10 (PEG10), PEG10 (gene 23089)
Kind of assay: LTEA_HepaRG_PEG10: Life Technologies and Expression Analysis (LTEA) Assay for Paternally Expressed 10 (PEG10) using HepaRG (AID 2283520).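 As to AC50: PEG10 transcript by qRT-PCR normalised to ACTB GAPDH and POLR2A.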 Put shortly:
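After 48 h exposure of differentiated HepaRG cells (0.5% DMSO vehicle, eight concentrations up to 100 uM, duplicates), PEG10 mRNA was measured by TaqMan qRT-PCR. Values were normalised to endogenous control genes and analysed bidirectionally against vehicle.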

Read-out in assay [15]: Nuclear factor NF-kappa-B p105 subunit (Homo sapiens) (UniProt P19838)
Kind of assay: LTEA_HepaRG_NFKB1: Life Technologies and Expression Analysis (LTEA) Assay for Nuclear Factor Kappa B Subunit 1 (NFKB1) using HepaRG (AID 2283521).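 As to outcome: differentiated human HepaRG liver cells in serum-free induction medium; TaqMan qRT-PCR transcript normalised to ACTB GAPDH and POLR2A housekeeping genes.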 Put shortly: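 HepaRG, 48 h exposure; 8-pt half-log series from 100 uM in 0.5% DMSO; duplicates. Readout: NFKB1 mRNA by qRT-PCR (Fluidigm arrays), housekeeping-normalized. Gain/loss fit vs DMSO baseline.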

Read-out in assay [16]: Protein phosphatase 2A (PPP2R4), PTPA (gene 5524)
Kind of assay: LTEA_HepaRG_PPP2R4: Life Technologies and Expression Analysis (LTEA) Assay for Protein phosphatase 2A (PPP2R4) using HepaRG (AID 2283522). In outline: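 Using HepaRG cultures maintained in 0.5% DMSO, chemicals are tested 48 h at up to 100 uM in duplicate. Induction or suppression of PPP2R4 mRNA, measured by qRT-PCR, is fitted bidirectionally against the vehicle baseline.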

Read-out in assay [17]: Phosphatase and tensin (PTEN), PTEN (gene 5728)
The assay can be described thus: LTEA_HepaRG_PTEN: Life Technologies and Expression Analysis (LTEA) Assay for Phosphatase and tensin (PTEN) using HepaRG (AID 2283523). Put shortly: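 Expression of PTEN is quantified in the human liver line HepaRG following two days of dosing (top concentration 100 uM, half-log dilutions, 0.5% DMSO). Values derive from bidirectional curve fitting relative to DMSO controls.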

Read-out in assay [18]: solute carrier (SLC22A1), SLC22A1 (gene 6580)
Kind of assay: LTEA_HepaRG_SLC22A1: Life Technologies and Expression Analysis (LTEA) Assay for solute carrier (SLC22A1) using HepaRG (AID 2283524).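 As to AC50: differentiated human HepaRG liver cells in serum-free induction medium; TaqMan qRT-PCR normalized to ACTB GAPDH and POLR2A housekeeping genes.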 Put shortly:
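Transcript induction or suppression of SLC22A1 in human HepaRG cultures is scored after 48 h chemical treatment, with DMSO (0.5%) as baseline for bidirectional fitting. Concentrations span eight half-log points topping at 100 uM.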

Read-out in assay [19]: Pyruvate Dehydrogenase Kinase 4 (PDK4), PDK4 (gene 5166)
Kind of assay: LTEA_HepaRG_PDK4: Life Technologies and Expression Analysis (LTEA) Assay for Pyruvate Dehydrogenase Kinase 4 (PDK4) using HepaRG (AID 2283525). In outline: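 Eight-point, half-log concentration series (max 100 uM, 0.5% DMSO) applied to differentiated HepaRG cells for 48 h in duplicate. Endpoint: PDK4 mRNA induction or repression by qRT-PCR against DMSO baseline.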

Chain of Nuclear factor NF-kappa-B p105 subunit (Homo sapiens) (P19838 whole entry, looked up): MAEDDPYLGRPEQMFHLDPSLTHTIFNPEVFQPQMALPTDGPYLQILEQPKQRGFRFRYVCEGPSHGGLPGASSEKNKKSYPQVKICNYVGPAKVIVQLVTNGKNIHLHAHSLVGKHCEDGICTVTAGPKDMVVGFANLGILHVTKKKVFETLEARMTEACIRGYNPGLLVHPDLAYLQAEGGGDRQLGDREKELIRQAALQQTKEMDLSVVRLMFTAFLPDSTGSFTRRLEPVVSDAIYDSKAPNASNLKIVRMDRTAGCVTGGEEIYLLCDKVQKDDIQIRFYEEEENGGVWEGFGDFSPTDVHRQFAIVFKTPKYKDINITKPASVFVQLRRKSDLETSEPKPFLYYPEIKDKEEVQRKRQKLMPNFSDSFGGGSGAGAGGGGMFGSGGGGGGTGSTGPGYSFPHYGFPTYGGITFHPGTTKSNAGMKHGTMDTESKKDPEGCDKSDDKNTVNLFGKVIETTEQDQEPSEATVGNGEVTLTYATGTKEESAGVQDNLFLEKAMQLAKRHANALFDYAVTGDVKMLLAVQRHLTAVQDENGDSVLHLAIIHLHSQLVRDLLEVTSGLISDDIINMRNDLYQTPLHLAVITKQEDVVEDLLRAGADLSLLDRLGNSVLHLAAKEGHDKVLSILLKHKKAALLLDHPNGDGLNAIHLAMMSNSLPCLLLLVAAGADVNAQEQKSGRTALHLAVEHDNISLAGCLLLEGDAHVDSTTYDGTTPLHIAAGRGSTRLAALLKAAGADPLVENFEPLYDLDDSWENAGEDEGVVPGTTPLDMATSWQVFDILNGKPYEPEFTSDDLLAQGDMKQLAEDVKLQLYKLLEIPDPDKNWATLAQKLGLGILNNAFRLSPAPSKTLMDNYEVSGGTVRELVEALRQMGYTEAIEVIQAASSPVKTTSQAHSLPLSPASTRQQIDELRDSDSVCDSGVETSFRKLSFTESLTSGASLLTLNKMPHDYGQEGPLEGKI

Regarding `CCOCCO`, the molecule was called inactive in [1], in assay [2], in [3], in assay [4], in [5] and in assay [6]. For the same molecule, the result in [7], in [8], in assay [9], in assay [10], in [11] and in assay [12] was inactive. Further, the outcome in the assay with MYC, MYC (gene 4609) was “inactive”; in assay [13] it was “inactive”; in assay [14], “inactive”; in assay [15] it was “inactive”; in assay [16], “inactive”; in assay [17], “inactive”. The call in [18] was inactive.
For `CCc1cc(SCc2sc(-c3ccc(C(F)(F)F)cc3)nc2CN2CCN(c3ccc(OC)cc3)CC2)ccc1OCC(=O)O`, the AC50 in assay [1] is 73.8 µM (active); in assay [2], 92.9 µM (active); in [3], 88.6 µM (active); in assay [4] it was 86 µM (active); in [5], 26.2 µM (active); in assay [6], 9.11 µM (active). The half-maximal activity concentration (AC50) in assay [7] is 94 µM (active); in [9], 7.95 µM (active); in assay [10] it was 27.9 µM (active); in [11], 93.4 µM (active); in [12] it was 7.31 µM (active); in the assay with MYC, MYC (gene 4609) it was 7.43 µM (active). Moreover, the AC50 in assay [14] was 93.6 µM (active); in [15] it was 91 µM (active); in [16], 22.4 µM (active); in [17], 24.6 µM (active); in assay [18], 8.47 µM (active).
As for `COc1ccc(-n2nc(C(F)F)cc2-c2ccc(S(C)=O)cc2)cc1` (stereo not given), the call in assay [1], in assay [2], in assay [3], in assay [4], in assay [5] and in [6] was inactive. The outcome in assay [8] was “inactive”; in assay [9], “inactive”; in [11], “inactive”; in assay [12], “inactive”; in the assay with MYC, MYC (gene 4609), “inactive”; in [13], “inactive”. For the same molecule, the molecule was classed as inactive in assay [14], in [15], in assay [16], in assay [17], in [18] and in [19]. Besides, the AC50 in assay [10] was 31.1 µM (active).

As a reminder, the AC50 is the concentration at which the activity in the assay is half-maximal.
